# Laboratory results as given in PubChem BioAssay (NCATS).
# Results filed as inconclusive are left out. The source made the active and inactive calls. The call rests on the fitted dose curve; in most records, active means well fitted cell-killing curve with a large enough effect; inconclusive means small, poorly fitted or top-dose-only effect, or effect the other way; inactive means flat fitted curve, though single readings scatter.
# Assay: MultiTox-Fluor Cytotoxicity Assay - LYMP1-001 - Dead Cells (AID 946);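 further: cells exposed to compound for 16 h; 0% = DMSO and 100% = tetraoctylammonium bromide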
# Settings: LYMP1-001 lymphoblastoid cells, dead-cell protease fluorescence; series mostly up to 92.2 µM; cytotoxicity (dead cells): at the top concentration
# Text: NIH Chemical Genomics Center [NCGC]
# NIH Molecular Libraries Screening Centers Network [MLSCN]
# National Institutes of Environmental Health Sciences [NIEHS]
# National Toxicology Program [NTP]
# We have developed a 1536-well cell-based assay for quantitative high throughput screening (qHTS) against a number of cell lines to determine in vitro cytotoxicity of small molecules. This particular assay uses a human lymphoblastoid cell line (LYMP1-001) purchased from Coriell Institute for Medical Research.
# NCGC Assay Protocol Summary:
# The MultiTox-Fluor Cytotoxicity Assay (Promega) is a homogeneous method to simultaneously measure the relative number of live and dead cells in culture by detecting changes in cell membrane integrity. There are two fluorogenic peptide substrates in the assay reagent. Viable cells are determined when the cell-permeant substrate (GF-AFC) enters the cell and is cleaved by protease from live cells resulting in liberated fluorophore. This live-cell protease activity restricted to viable cells is proportional to cell number. The dead cells are determined by using fluorogenic cell-impermeant peptide substrate (bis-AAF-R110) which cleaved by dead cell proteases leaking from damaged cell membrane.
# Using the MultiTox-Fluor Cytotoxicity Assay, the relative number of dead cells was measured in the lymphoblastoid cell line with complete culture medium following compound treatment for 16 hours. The assay was performed in opaque black Kalypsys 1536-well plates. In the screen, tetraoctylammonium bromide was used as positive control. Library compounds were measured for their ability to cause acute toxicity in the cell line, as reflected by an increase in dead cell protease activity, in a concentration-dependent manner. Data were normalized to the controls for basal activity (DMSO only) and 100% stimulation (15 uM tetraoctylammonium bromide). AC50 values were determined from concentration-response data modeled with the standard Hill equation.
# qHTS protocol for MultiTox-Fluor Cytotoxicity assay
# [Step] [Parameter] [Value] [Description]
# 1. Reagent; 5 uL; 2500 lymphoblastoid cells/well
# 2. Time; 5 hr; 37 C incubation
# 4. Controls; 23 nL; Tetraoctylammonium bromide 6.4pM to 92 uM
# 5. Time; 16 hr; 37 C incubation
# 6. Reagent; 5 uL; MuliTox-Fluor Assay reagent
# 7. Time; 60 min; Room Temperature
# 8. Detection; dead-cell fluorescence (Ex/Em=485/520); EnVision plate reader
# Keywords: cytotoxicity, lymphoblastoid cell line, fluorescence, NTPHTS, NTPHTS_NCGC, NIEHS, EPA, DSSTox, MLSMR, MLSCN, NIH Roadmap, qHTS, NCGC
row,SMILES,cytotoxicity (dead cells)
1,CCN(CC)N=O,3.98% (inactive)
2,C=CC(=O)OCC(CC)CCCC (stereo not given),1.57% (inactive)
3,CC(C#N)CCC#N (stereo not given),-18.3% (inactive)
4,COc1ccc(C=O)cc1,-1.44% (inactive)
5,CC(C)(OOC(C)(C)c1ccccc1)c1ccccc1,3.33% (inactive)
6,COC(=O)c1ccccc1N,1.41% (inactive)
7,Cc1cccc(N)c1C,-11.5% (inactive)
8,C=CCCC#N,-2.55% (inactive)
9,C/C=C/C=O,1.07% (inactive)
10,O=C(O)c1cccc(Cl)c1,-6.38% (inactive)
11,[N-]=[N+]=[N-],-6.99% (inactive)
12,BrCCc1ccccc1,7.13% (inactive)
13,CCCN(CCC)c1c([N+](=O)[O-])cc(C(F)(F)F)cc1[N+](=O)[O-],-1.5% (inactive)
14,Nc1ccc(Cl)c(Cl)c1,-13.4% (inactive)
15,CCC[N+](=O)[O-],0.433% (inactive)
16,CCOC(=O)C1OC1(C)c1ccccc1 (stereo not given),-2.37% (inactive)
17,O=[N+]([O-])c1ccccc1-c1ccccc1,0.299% (inactive)
18,Cl/C=C/Cl,3.94% (inactive)
19,CC(C)Br,19.8% (inactive)
20,O=C(O)c1cc(Cl)ccc1Cl,-7.24% (inactive)

row,SMILES,cytotoxicity (dead cells)
1,O=[N+]([O-])/C=C/c1ccccc1,5.7% (inactive)
2,O=P(OCCCl)(OCCCl)OCCCl,12.1% (inactive)
3,O=[N+]([O-])c1ccccc1O,-14.6% (inactive)
4,CN(C)c1ccc(N(C)C)cc1,3.41% (inactive)
5,CC(Cl)CCl (stereo not given),8.05% (inactive)
6,Cc1ccc(N)cc1N,-3% (inactive)
7,NC1CCC(CC2CCC(N)CC2)CC1 (stereo not given),5.9% (inactive)
8,Nn1cnnc1,12.2% (inactive)
9,Cc1cc(N=Nc2ccccc2C)ccc1N,-26% (inactive)
10,CC(C)(Cl)[N+](=O)[O-],4.24% (inactive)
11,S=c1[nH]c2ccccc2[nH]1,-12.3% (inactive)
12,CCCCOCC1CO1 (stereo not given),12.6% (inactive)
13,N#CCc1ccccc1,2.67% (inactive)
14,ClC(Cl)C(Cl)Cl,-9.24% (inactive)
15,ClC=CCl,-9.25% (inactive)
16,CCOC(=O)CBr,-12.6% (inactive)
17,N#CC(Cl)(Cl)Cl,-13.5% (inactive)
18,O=[N+]([O-])c1cc(Cl)c(Cl)cc1Cl,-4.89% (inactive)
19,N#CCCCCC#N,-16.3% (inactive)
20,CSSC,-23.4% (inactive)
